# Compound activity (PubChem)
# The entries come from a sample that favours hits as a whole.
# IDE exosite inh: insulin-degrading enzyme (human) exo-site inhibition; purified IDE, FL-6b probe fluorescence polarization; stronger effect = lower value; P14735; z-score at 20 µM; actives 6.3% (n = 17,000);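 active means z-score of -3 or lower, meaning strong loss of probe binding signal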;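 further: His-tagged human IDE residues 42-1019 made in E. coli with 30 nM FL-6b probe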
# The depositor's hits bear a star.
SMILES,IDE exosite inh
CCS(=O)(=O)N1CCCCN2[C@H](CO)[C@@H](c3ccc(C#Cc4ccccc4OC)cc3)[C@H]2C1,-6.5*
OC[C@@H]1[C@H](c2ccc(C#Cc3ccccc3F)cc2)[C@H]2CN(Cc3cncnc3)CCCCN12,-9.7*
CN(C)CC(=O)N1CCCCN2[C@@H](CO)[C@@H](c3ccc(-c4cncnc4)cc3)[C@@H]2C1,0.079
O=C(c1ccncc1)N1CCCCN2[C@H](CO)[C@H](c3ccc(-c4ccccc4)cc3)[C@@H]2C1,2.5
CN(C)CC(=O)N1[C@H](CO)[C@H](c2ccc(-c3ccccc3F)cc2)[C@@H]1C#N,0.68
CCS(=O)(=O)Nc1ccc2c(c1)C(=O)N(C)[C@@H]1CC[C@@H](CC(=O)NCc3ccccc3F)O[C@@H]1CO2,-0.83
OC[C@@H]1[C@H](c2ccc(Br)cc2)[C@H]2CNCCCCN12,0.53
CS(=O)(=O)N1[C@@H](C#N)[C@H](c2ccccc2)[C@@H]1CO,1.3
CCS(=O)(=O)N1CC(=O)N2[C@H](CO)[C@@H](c3ccc(C#CCC(C)C)cc3)[C@H]2C1,1.8
CCCC#Cc1ccc([C@@H]2[C@H]3CN(Cc4cncnc4)CCCCN3[C@H]2CO)cc1,2.9
COc1ccc(-c2ccc([C@@H]3[C@@H](CO)N4C(=O)CNC[C@H]34)cc2)cc1,2.7
CN(C[C@H]1N[C@H](CO)[C@@H]1c1ccc(-c2cccnc2)cc1)C(=O)NC1CCCC1,-1.2
O=C(CN1CCOCC1)N[C@@H]1CC[C@H](CCn2cc(C3CC3)nn2)O[C@H]1CO,0.82
CNC[C@H]1OCCCC[C@@H](C)Oc2ccc(NC(=O)Nc3ccc(OC)cc3)cc2C(=O)N([C@H](C)CO)C[C@H]1C,2.6
CC=Cc1ccc2n(c1=O)C[C@@H]1[C@@H](CO)[C@H](C(=O)N3CCc4ccccc4C3)[C@H]2N1Cc1cocn1 (mixture of isomers),-0.17
COc1ccc(-c2ccc([C@@H]3[C@H](CO)N4CCCCN(C(=O)c5ccc(F)cc5)C[C@@H]34)cc2)cc1,0.56
O=C(c1cccc(F)c1)N1CCCCN2[C@@H](CO)[C@H](c3ccc(-c4ccncc4)cc3)[C@@H]2C1,1.1
CCc1cnc(N2[C@H](CO)[C@@H](c3ccc(C#CC(C)C)cc3)[C@@H]2C#N)s1,1.8
Cn1cnc(S(=O)(=O)N2CCCCN3[C@H](C2)[C@H](c2ccc(-c4cccc(F)c4)cc2)[C@@H]3CO)c1,3.3
COc1cccc(-c2ccc([C@@H]3[C@H]4CN(C(=O)C5CCC5)CC(=O)N4[C@H]3CO)cc2)c1,-9.3*
COc1ccc(-c2ccc([C@@H]3[C@H](CO)N4CCCCN(C(=O)NC(C)C)C[C@@H]34)cc2)cc1,-5.6*
O=C(C[C@H]1CC[C@H](NS(=O)(=O)c2ccccc2F)[C@H](CO)O1)NCCCN1CCOCC1,-0.11
CN1C(=O)c2cc(NC(=O)Nc3ccccc3Cl)ccc2OC[C@H]2O[C@H](CC(=O)NCCCN3CCOCC3)CC[C@@H]21,-14*
COc1ccc(C(=O)Nc2ccc3c(c2)C(=O)N(C)[C@H]2CC[C@@H](CC(=O)NCC4CC4)O[C@@H]2CO3)cc1,0.56
COc1ccc(S(=O)(=O)Nc2ccc3c(c2)OC[C@H](C)NC[C@H](C)[C@@H](OC)CN(C)C3=O)cc1,0.74
SMILES,IDE exosite inh
COc1ccccc1-c1ccc([C@@H]2[C@@H](CO)N3CCCCN(S(=O)(=O)c4cn(C)cn4)C[C@@H]23)cc1,-15*
CCS(=O)(=O)Nc1ccc2c(c1)C(=O)N(C)C[C@H](OC)[C@H](C)CN(C(=O)c1ccc3c(c1)OCO3)[C@@H](C)CO2,1.2
OC[C@H]1[C@@H](c2ccc(-c3ccccc3)cc2)[C@@H]2CN(Cc3cncnc3)CCCCN12,-1.1
COc1ccc(-c2ccc([C@H]3[C@@H](C#N)N(C(=O)C4CCCC4)[C@@H]3CO)cc2)cc1,3.2
COc1ccc2c3c([nH]c2c1)[C@H](CO)N(S(C)(=O)=O)CC31CCN(C(=O)Nc2ccccc2)CC1,0.71
O=C(NC[C@H]1N[C@H](CO)[C@@H]1c1ccccc1)C1CC1,3
O=C(C[C@@H]1CC[C@@H]2[C@H](COC[C@H](O)CN2Cc2cc(F)cc(F)c2)O1)Nc1nccs1,1.1
CCCC#Cc1ccc([C@@H]2[C@@H](CO)N3C(=O)CN(C(=O)c4ccncc4)C[C@H]23)cc1,-0.29
COc1ccc(NC(=O)N2CCCCN3[C@@H](CO)[C@@H](c4ccc(-c5ccccc5F)cc4)[C@@H]3C2)cc1,-1.2
CCCC#Cc1ccc([C@@H]2[C@@H](CO)N3CCCCN(C(=O)NC4CCCC4)C[C@@H]23)cc1,1.3
COc1ccc(-c2ccc([C@H]3[C@@H](CO)N4CCCCN(C(=O)NC(C)C)C[C@@H]34)cc2)cc1,-6.3*
COc1cccc(-c2ccc([C@H]3[C@H]4CN(C(=O)CN5CCOCC5)CC(=O)N4[C@H]3CO)cc2)c1,-3
O=C(C[C@H]1C=C[C@@H](NC(=O)c2ccncc2)[C@H](CO)O1)NCC1CC1,0.15
O=C(C1CC1)N1CC(=O)N2[C@H](CO)[C@H](c3ccc(C#CC4CCCC4)cc3)[C@@H]2C1,3
COc1ccccc1-c1ccc([C@H]2[C@@H](CO)N(C(=O)C3CCCCC3)[C@H]2C#N)cc1,-3.3*
C/C=C/c1ccc([C@@H]2[C@@H](CNC(=O)C3CCC3)N(C(=O)NCCC)[C@H]2CO)cc1,-0.3
CO[C@@H]1CN(C)C(=O)c2cc(NC(=O)Cc3ccccc3)ccc2OC[C@H](C)N(C(=O)c2ccccc2F)C[C@@H]1C,0.93
CN(C)C(=O)c1ccc(-c2ccc([C@H]3[C@H](CO)N4CCCCN(CC5CC5)C[C@@H]34)cc2)cc1,2.9
N#C[C@H]1[C@H](c2ccccc2-c2cccc(F)c2)[C@@H](CO)N1C(=O)C1CC1,-0.28
Cc1cccc(-c2ccc([C@@H]3[C@@H](CO)N4CCCCN(C(=O)c5ccncc5)C[C@@H]34)cc2)c1,-3.1*
O=C(Nc1ccccc1F)N1CC(=O)N2[C@@H](CO)[C@H](c3ccc(-c4ccc(F)cc4)cc3)[C@@H]2C1,1.4
COc1ccc(C#Cc2ccc([C@@H]3[C@H]4CN(C(=O)c5ccc(F)cc5)CC(=O)N4[C@H]3CO)cc2)cc1,2.3
CCS(=O)(=O)Nc1ccc2c(c1)C(=O)N(C)[C@@H]1CC[C@H](CC(=O)NC3CCCCC3)O[C@H]1CO2,-0.95
O=C(C[C@H]1CC[C@H](NC(=O)Nc2ccc(C(F)(F)F)cc2)[C@@H](CO)O1)NCc1cccc(F)c1,3
Cc1ccc(-c2ccc([C@@H]3[C@H](CO)N4C(=O)CN(C(=O)NC(C)C)C[C@@H]34)cc2)cc1,-1.4
SMILES,IDE exosite inh
N#C[C@H]1[C@H](c2ccccc2C2=CCCC2)[C@@H](CO)N1C(=O)CN1CCOCC1,0.54
O=C1N[C@H](c2ccccc2)COCn2nncc2CC[C@H]1Cc1ccccc1,1.3
N#C[C@H]1[C@@H](c2ccc(-c3ccccc3F)cc2)[C@H](CO)N1C(=O)C1CCC1,-0.67
COc1ccccc1C#Cc1ccc([C@@H]2[C@H]3CN(S(C)(=O)=O)CCCCN3[C@H]2CO)cc1,-12*
Cc1cccc(-c2ccc([C@H]3[C@H]4CN(C(=O)NC5CCCCC5)CC(=O)N4[C@H]3CO)cc2)c1,-9.5*
N#C[C@@H]1[C@@H](c2ccc(-c3ccncc3)cc2)[C@@H](CO)N1C(=O)C1CCCC1,1.3
CC(=O)NC[C@H]1[C@@H](c2ccc(-c3cccnc3)cc2)[C@@H](CO)N1C(=O)CC1CC1,0.21
Fc1cccc(-c2ccc(C3[C@H]4CNC[C@@H]3N4Cc3cncnc3)cc2)c1 (stereo not given in full),1.3
